PubChem BioAssay
Unmarked numbers belong to inactive results. For some of these results: Results with a measured potency or affinity are listed apart. The source made the active and inactive calls. Unless noted, how the calls were made is not given here.

Tests used:
[1] = antimalarial activity against Dd2 strain (AID 2302;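 active means growth inhibition above 50% at the single 2 µM test dose, taken to imply half-maximal potency below 2 µM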;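 further: 0% = DMSO untreated growth and 100% = chloroquine plus artemisinin killed control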); details: P. falciparum Dd2 in RBCs, LDH growth readout, 72 h; at 2 µM; active compounds read high
[2] = HepG2 cytotoxicity, primary screen, cytotoxicity control for P. falciparum antimalarial project, cell-based, ATP luminescence (AID 2303;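 active means inhibition above 50%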;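 further: 0% = DMSO wells and 100% = digitonin-killed cells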); details: HepG2 viability, 24-48 h, at 10 µM, active compounds read high
[3] = molecular target: L-lactate dehydrogenase (Plasmodium falciparum (isolate CDC / Honduras)) (UniProt Q27743); test: PfLDH activity inhibition – cell lysate, 3D7 strain, counter-screen for P. falciparum growth inhibition project (AID 2304);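 further: 0% = vehicle and 100% = reference inhibitor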; details: P. falciparum 3D7 crude extract, LDH APAD/NBT absorbance; at 2 µM; active compounds read high
[4] = inhibition of 3D7 malaria parasite growth – strain 3D7 (AID 2306);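 further: 0% = DMSO wells and 100% = chloroquine plus artemisinin control wells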; details: P. falciparum 3D7 erythrocytic growth, LDH absorbance, 72 h; at 2 µM; active compounds read high
[5] = molecular target: Calcium-dependent protein kinase 1 (Plasmodium falciparum (isolate 3D7)) (UniProt P62344); test: PfCDPK1 kinase inhibitors, biochemical, TCAMS library (AID 1159585; cut-off not given, nearly all actives have IC50 up to about 0.98 µM;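 further: inhibitors leave more ATP so luminescence rises with inhibition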); details: recombinant PfCDPK1, Kinase-Glo ATP depletion luminescence
[6] = molecular target: Plasmodium falciparum protein kinase 6 (PK6, PF3D7_1337100) (UniProt Q8IDW1); test: PfPK6 kinase inhibitors, biochemical, TCAMS library (AID 1159586); details: recombinant PfPK6, Kinase-Glo ATP depletion luminescence
[7] = molecular target: Protein kinase 7 (PK7), Plasmodium falciparum 3D7 (PF3D7_0213400) (UniProt Q7YTF7); test: inhibition of Plasmodium PK7 catalytic activity – biochemical, TCAMS antimalarial set, Kinase-Glo luminescence (AID 1159587); details: recombinant PfPK7, Kinase-Glo ATP depletion luminescence
[8] = molecular target: Calcium-dependent protein kinase 4 (Plasmodium falciparum (isolate 3D7)) (UniProt Q8IBS5); test: PfCDPK4 kinase inhibitors, biochemical, TCAMS library (AID 1159588; cut-off not given, nearly all actives have IC50 up to about 0.91 µM); details: recombinant PfCDPK4, Kinase-Glo ATP depletion luminescence
Chain of Calcium-dependent protein kinase 4 (Plasmodium falciparum (isolate 3D7)) (Q8IBS5 whole entry, looked up): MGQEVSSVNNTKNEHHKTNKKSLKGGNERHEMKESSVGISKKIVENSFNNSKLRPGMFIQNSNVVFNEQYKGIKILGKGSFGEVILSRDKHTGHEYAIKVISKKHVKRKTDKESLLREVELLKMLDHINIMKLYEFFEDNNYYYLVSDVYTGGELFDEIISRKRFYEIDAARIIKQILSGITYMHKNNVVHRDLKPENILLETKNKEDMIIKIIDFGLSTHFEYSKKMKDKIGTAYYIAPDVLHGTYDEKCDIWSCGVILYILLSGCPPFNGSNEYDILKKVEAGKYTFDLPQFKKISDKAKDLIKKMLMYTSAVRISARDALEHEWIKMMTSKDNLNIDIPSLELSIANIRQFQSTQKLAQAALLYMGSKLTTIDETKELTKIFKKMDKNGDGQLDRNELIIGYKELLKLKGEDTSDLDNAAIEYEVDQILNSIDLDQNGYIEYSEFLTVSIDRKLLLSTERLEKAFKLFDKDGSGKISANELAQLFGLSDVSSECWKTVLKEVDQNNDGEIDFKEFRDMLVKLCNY

Chain of Calcium-dependent protein kinase 1 (Plasmodium falciparum (isolate 3D7)) (P62344 whole entry, looked up): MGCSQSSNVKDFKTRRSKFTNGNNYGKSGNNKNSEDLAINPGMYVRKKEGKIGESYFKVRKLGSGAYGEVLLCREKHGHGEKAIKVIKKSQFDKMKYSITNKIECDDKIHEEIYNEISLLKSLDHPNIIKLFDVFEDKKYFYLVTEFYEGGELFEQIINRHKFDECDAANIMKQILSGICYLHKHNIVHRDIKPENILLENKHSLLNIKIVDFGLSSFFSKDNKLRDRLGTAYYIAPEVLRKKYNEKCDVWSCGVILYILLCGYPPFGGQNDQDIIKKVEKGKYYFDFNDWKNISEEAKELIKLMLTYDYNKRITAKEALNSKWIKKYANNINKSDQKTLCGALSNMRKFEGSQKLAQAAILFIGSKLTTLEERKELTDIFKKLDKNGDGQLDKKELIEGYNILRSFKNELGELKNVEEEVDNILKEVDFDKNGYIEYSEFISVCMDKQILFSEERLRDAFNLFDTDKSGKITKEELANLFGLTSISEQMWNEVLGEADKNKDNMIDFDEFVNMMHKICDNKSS
Chain of Plasmodium falciparum protein kinase 6 (PK6, PF3D7_1337100) (Q8IDW1 1-305): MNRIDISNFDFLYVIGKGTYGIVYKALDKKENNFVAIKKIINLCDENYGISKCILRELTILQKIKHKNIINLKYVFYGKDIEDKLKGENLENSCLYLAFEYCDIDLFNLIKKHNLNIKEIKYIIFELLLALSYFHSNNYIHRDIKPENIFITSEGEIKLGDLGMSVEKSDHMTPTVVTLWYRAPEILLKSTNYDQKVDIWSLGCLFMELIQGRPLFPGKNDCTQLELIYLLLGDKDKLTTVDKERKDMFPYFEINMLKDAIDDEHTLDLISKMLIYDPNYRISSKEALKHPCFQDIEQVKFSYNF
Chain of Protein kinase 7 (PK7), Plasmodium falciparum 3D7 (PF3D7_0213400) (Q7YTF7 1-343): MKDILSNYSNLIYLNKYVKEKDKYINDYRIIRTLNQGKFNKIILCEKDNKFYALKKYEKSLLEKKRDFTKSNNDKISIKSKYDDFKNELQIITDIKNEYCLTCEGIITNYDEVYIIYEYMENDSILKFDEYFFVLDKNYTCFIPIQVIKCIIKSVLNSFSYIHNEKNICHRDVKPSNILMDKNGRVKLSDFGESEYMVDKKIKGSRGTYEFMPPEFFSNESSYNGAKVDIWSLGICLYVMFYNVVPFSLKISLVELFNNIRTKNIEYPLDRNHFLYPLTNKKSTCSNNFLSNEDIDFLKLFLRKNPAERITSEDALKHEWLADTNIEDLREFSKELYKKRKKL
Chain of L-lactate dehydrogenase (Plasmodium falciparum (isolate CDC / Honduras)) (Q27743 whole entry, looked up): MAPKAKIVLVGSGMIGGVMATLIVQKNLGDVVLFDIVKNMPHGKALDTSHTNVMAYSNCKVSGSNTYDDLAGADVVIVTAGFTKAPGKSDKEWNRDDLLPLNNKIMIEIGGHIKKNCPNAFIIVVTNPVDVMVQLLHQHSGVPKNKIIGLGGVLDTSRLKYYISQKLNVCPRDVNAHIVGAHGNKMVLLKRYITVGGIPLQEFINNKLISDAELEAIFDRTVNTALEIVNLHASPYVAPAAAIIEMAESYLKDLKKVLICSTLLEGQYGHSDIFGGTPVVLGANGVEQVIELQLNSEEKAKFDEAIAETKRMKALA

| SMILES | growth inhibition [1] | inhibition [2] | inhibition [3] | growth inhibition [4] | outcome [5] | outcome [6] | outcome [7] | outcome [8] |
| --- | --- | --- | --- | --- | --- | --- | --- | --- |
| Cc1cc(C)c(CON2C(N)=NC(N)=NC2(C)C)cc1C | 93% (active) | 65% (active) | 2% | 92% (active) | inactive | inactive | inactive | inactive |
| O=C(/C=C/c1ccc(Cl)c(Cl)c1)NCCCCCCN1CCN(C(=O)Nc2cccc(Cl)c2)CC1 | 2% | 33% | -3% | 85% (active) | inactive | inactive | inactive | inactive |
| CCCCCCN=C(N)c1ccc2nc(-c3ccc(O)cc3)[nH]c2c1 | 99% (active) | -3% | 1% | 100% (active) | inactive | inactive | inactive | inactive |
| Cc1ccc(-n2c(Cc3cccc4ccccc34)nnc2SCCC#N)c(C)c1 | 98% (active) | 0% | -7% | 95% (active) | inactive | inactive | inactive | inactive |
| CCCNc1ccc2nccc(CCN3CCC(NCc4ccc5c(c4)NC(=O)CS5)CC3)c2n1 | 17% | -2% | -5% | 94% (active) | inactive | inactive | inactive | inactive |
| Cc1ccc(O)c(-c2cc(C(=O)Nc3ccc(S(=O)(=O)N4CCCCCC4)cc3)[nH]n2)c1 | 80% (active) | 25% | 4% | 100% (active) | inactive | inactive | inactive | inactive |
| O=C(Nc1ccc2nc(-c3ccc4nc(NC(=O)C5CCCCC5)sc4c3)[nH]c2c1)C1CCCCC1 | 68% (active) | 84% (active) | -9% | 100% (active) | inactive | inactive | inactive | inactive |
| O=C(Nc1ccccc1)c1ccc(N2CCC(COc3cccc(C(F)(F)F)c3)CC2)nc1 | 83% (active) | 11% | -3% | 96% (active) | inactive | inactive | inactive | inactive |
| CN(C)CCOC(=O)C1(O)CCC2CC1C2(C)C (stereo not drawn) | -5% | 10% | -9% | 95% (active) | inactive | inactive | inactive | inactive |
| COc1cccc(NC(=O)Cn2c(C)c(C#N)c3ccccc32)c1 | 100% (active) | 16% | 4% | 101% (active) | inactive | inactive | inactive | inactive |
| CNCCCNCc1ccc(-c2ccc(F)c(Cl)c2)o1 | 12% | 22% | 0% | 100% (active) | inactive | inactive | inactive | inactive |
| COc1ccc(Cc2nc(N=C(N)Nc3ccccc3)ccc2OC)cc1 | 68% (active) | 40% | 2% | 93% (active) | inactive | inactive | inactive | inactive |
| CC(C)c1ccc(CN2CCC(NC(=O)c3ccc(-c4cccc(Cl)c4)s3)CC2)cc1 | 6% | 50% (active) | 3% | 82% (active) | inactive | inactive | inactive | inactive |
| Cc1cccc2[nH]c(-c3cccc(-c4cccc(NC(=O)CN5CCN(C)CC5)c4)c3)nc12 | 99% (active) | 76% (active) | -1% | 101% (active) | inactive | inactive | inactive | inactive |
| O=C(CC(c1ccccc1)c1ccccc1O)N1CCOCC1 (stereo not drawn) | 5% | 30% | 0% | 84% (active) | inactive | inactive | inactive | inactive |
| O=C(Nc1ccc(C(=O)Oc2ccc3ccccc3c2)cc1)N[C@@H](Cc1ccc(O)cc1)C(=O)NC1CCN(Cc2ccc(O)cc2)C1 (stereo partly drawn) | 1% | 1% | -2% | 86% (active) | inactive | inactive | inactive | inactive |
| Cc1ccc(-c2ccc(NC(=O)N3CCc4cc(Br)c(N5CCN(C)CC5)cc43)cc2)cn1 | 16% | 86% (active) | -3% | 80% (active) | inactive | inactive | inactive | inactive |
| O=C(Cc1cnc[nH]1)Nc1ccc(-c2ccc(-c3nc4ccc(F)cc4[nH]3)cc2)cc1 | 91% (active) | 39% | 0% | 100% (active) | inactive | inactive | inactive | inactive |
| CN1CCCc2cc(NC(=O)C=Cc3ccc(-c4ccc(F)cc4F)o3)ccc2C1 | 27% | 5% | 4% | 90% (active) | inactive | inactive | inactive | inactive |
| OCc1ccc(-c2cncc(Nc3cccc(Cl)c3)c2)cc1 | 100% (active) | 4% | -3% | 95% (active) | inactive | inactive | inactive | inactive |
| Cc1cccc2[nH]c(-c3ccc(-c4cccc(CNCCc5ccncc5)c4)cc3)nc12 | 95% (active) | 28% | 2% | 101% (active) | inactive | inactive | inactive | inactive |

| SMILES | growth inhibition [1] | inhibition [2] | inhibition [3] | growth inhibition [4] | outcome [5] | outcome [6] | outcome [7] | outcome [8] |
| --- | --- | --- | --- | --- | --- | --- | --- | --- |
| CCOC(=O)CNC(=O)c1cc(=O)c2ccccc2o1 | -4% | 22% | -4% | 99% (active) | inactive | inactive | inactive | inactive |
| CCNc1cc(C(=O)N[C@@H](Cc2ccccc2)[C@H](O)CNC2(Cc3cccc(Cl)c3)CCC2)cc(N2CCCCS2(=O)=O)c1 | 83% (active) | 22% | 1% | 95% (active) | inactive | inactive | inactive | inactive |
| CCCNCc1ccc(-c2ccc(CN(CCOC)C(=O)c3ccc([N+](=O)[O-])c(C)c3)cc2)nc1 | 23% | 2% | 1% | 97% (active) | inactive | inactive | inactive | inactive |
| CCc1ccc(CN2CCCCC(NC(=O)c3cc(-c4ccccc4F)cs3)C2)cc1 (stereo not drawn) | 12% | 25% | -4% | 87% (active) | inactive | inactive | inactive | inactive |
| Cc1ccc(CCC(C)NCC(O)c2cccc(Cl)c2)cc1 (stereo not drawn) | 97% (active) | 2% | -4% | 97% (active) | inactive | inactive | inactive | inactive |
| CCOc1ccccc1CNc1nccc(NCc2ccc(Cl)cc2Cl)n1 | 58% (active) | 26% | -3% | 83% (active) | inactive | inactive | inactive | inactive |
| Cc1cccc2c(/C=C/C(=O)NC3CCC(CCN4CCc5ccc(C#N)cc5CC4)CC3)c[nH]c12 (stereo not drawn) | 49% | 18% | -1% | 91% (active) | inactive | inactive | inactive | inactive |
| N#Cc1ccc2c(c1)CCN(CCC1CCC(NC(=O)Nc3ccnc4ccccc34)CC1)C2 (stereo not drawn) | 77% (active) | 38% | 2% | 104% (active) | inactive | inactive | inactive | inactive |
| Cc1cc(O)c(C(C)C)cc1C1(c2cc(C(C)C)c(O)cc2C)OC(=O)c2ccccc21 | 18% | 8% | -3% | 95% (active) | inactive | inactive | inactive | inactive |
| Cc1cc(=O)[nH]c(-n2nc(C)cc2NC(=O)CC(c2ccccc2)c2ccccc2)n1 | 62% (active) | 42% | 2% | 90% (active) | inactive | inactive | inactive | inactive |
| COc1ccc(Br)cc1C1Nc2ccc3ccccc3c2C2=C1C(=O)CC(c1ccccc1)C2 (stereo not drawn) | 96% (active) | 25% | 4% | 101% (active) | inactive | inactive | inactive | inactive |
| CCCCN(CCCC)CCCCNc1c2ccc(Cl)cc2nc2ccc(OC)cc12 | 96% (active) | 68% (active) | 2% | 101% (active) | inactive | inactive | inactive | inactive |
| CC(C)CCN1CCCN(Cc2cccc(NC(=O)c3ccc(-c4ccccc4)cc3)c2)CC1 | 21% | 27% | 7% | 92% (active) | inactive | inactive | inactive | inactive |
| Cc1nnsc1C(=O)Nc1cccc(-c2ccc(-c3nc4ccc(C(F)(F)F)cc4[nH]3)cc2)c1 | 97% (active) | 62% (active) | 3% | 99% (active) | inactive | inactive | inactive | inactive |
| Cc1nccn1Cc1cc(C(C)(C)C)c(O)c(C(C)(C)C)c1 | -4% | 8% | -5% | 99% (active) | inactive | inactive | inactive | inactive |
| CC(=O)Nc1ccc(C(=O)Nc2cccc(-c3csc(-c4nc5ccccc5[nH]4)c3)c2)cn1 | 97% (active) | 6% | -3% | 101% (active) | inactive | inactive | inactive | inactive |
| CC(=O)Oc1cc(C(=O)Nc2ccc(Cl)cc2)cc2ccccc12 | 47% | 16% | -3% | 88% (active) | inactive | inactive | inactive | inactive |
| Cc1cccc2[nH]c(-c3ccc(-c4cccc(CN5CC(C)OC(C)C5)c4)s3)nc12 (stereo not drawn) | 79% (active) | 6% | -5% | 98% (active) | inactive | inactive | inactive | inactive |
| Cc1cccc(-c2cccc3c(NC(=O)N4CCc5cc6nccc(N7CCN8CCC[C@H]8C7)c6cc54)cccc23)n1 | 68% (active) | 14% | -6% | 94% (active) | inactive | inactive | inactive | inactive |
| c1ccc2[nH]c(Nc3ccc(Nc4nc5ccccc5[nH]4)cc3)nc2c1 | 27% | -3% | 1% | 98% (active) | inactive | inactive | inactive | inactive |
